The full data set covers some 7,900 targets. This sample favours those with a hit. About 0.6% of all pairs of compound and target were hits. Values without a mark were called inactive.
Compound: CCCc1cc(C)[nH]c(=O)c1CNC(=O)c1cc(-c2ccnc(N3CCN(C)CC3)c2)cc2c1cnn2C(C)C
Assay: log2 fold change, soluble protein after heating vs DMSO (PISA); higher = thermal stabilisation; K562 cells, 10 uM, 30 min; active = over 0.2 and 3.5 SD of the protein, either way, in both replicates (recomputed)
Procedure, shortened: (§1)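 K562 cells at 2×10^6 cells/mL were given 10 μM compound for 30 min. Aliquots then went through 3 min of heating across 48°C-58°C, were pooled, and were extracted in PBS with 0.5% NP-40 at 4°C, and the supernatant after 21,000xg for 90 min was quantified by TMTpro 16plex LC-MS/MS with channel sums equalised. Thermal stability relative to control samples, from duplicates, is given as log2 fold change.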

UniProt Q9UBF1, sequence (Q9UBF1 whole entry, looked up): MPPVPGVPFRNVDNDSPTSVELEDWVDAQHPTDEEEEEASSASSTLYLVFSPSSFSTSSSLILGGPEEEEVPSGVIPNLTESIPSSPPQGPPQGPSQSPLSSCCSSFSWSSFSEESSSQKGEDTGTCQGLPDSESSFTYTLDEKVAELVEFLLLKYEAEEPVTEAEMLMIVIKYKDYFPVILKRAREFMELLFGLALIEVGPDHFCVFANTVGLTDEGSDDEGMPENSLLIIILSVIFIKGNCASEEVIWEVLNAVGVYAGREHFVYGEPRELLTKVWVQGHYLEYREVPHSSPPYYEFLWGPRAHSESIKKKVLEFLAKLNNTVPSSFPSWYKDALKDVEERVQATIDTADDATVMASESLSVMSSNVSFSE
UniProt Q8WWC4, sequence (Q8WWC4 whole entry, looked up): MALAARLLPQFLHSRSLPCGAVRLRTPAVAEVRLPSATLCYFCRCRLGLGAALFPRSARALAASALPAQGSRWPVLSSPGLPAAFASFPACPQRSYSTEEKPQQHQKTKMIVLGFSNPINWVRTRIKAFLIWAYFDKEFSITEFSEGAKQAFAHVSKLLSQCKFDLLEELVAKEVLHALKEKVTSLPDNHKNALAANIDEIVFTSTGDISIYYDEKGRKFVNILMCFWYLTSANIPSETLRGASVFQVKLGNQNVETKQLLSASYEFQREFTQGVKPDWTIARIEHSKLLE
UniProt O00629, sequence (O00629 whole entry, looked up): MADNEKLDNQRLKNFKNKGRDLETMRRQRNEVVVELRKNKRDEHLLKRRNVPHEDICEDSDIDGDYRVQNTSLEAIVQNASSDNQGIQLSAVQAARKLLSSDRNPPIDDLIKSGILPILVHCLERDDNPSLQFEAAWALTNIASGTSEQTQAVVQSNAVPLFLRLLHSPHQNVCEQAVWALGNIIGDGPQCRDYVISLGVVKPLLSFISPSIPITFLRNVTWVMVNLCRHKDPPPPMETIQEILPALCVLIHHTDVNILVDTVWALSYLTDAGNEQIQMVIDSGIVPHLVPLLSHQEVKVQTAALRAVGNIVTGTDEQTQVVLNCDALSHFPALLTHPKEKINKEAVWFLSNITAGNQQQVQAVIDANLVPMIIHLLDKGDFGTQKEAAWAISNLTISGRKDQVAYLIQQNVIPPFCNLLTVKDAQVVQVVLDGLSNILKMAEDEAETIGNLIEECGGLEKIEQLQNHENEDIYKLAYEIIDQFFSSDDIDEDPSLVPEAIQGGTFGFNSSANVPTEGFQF
UniProt P13473, sequence (P13473 whole entry, looked up): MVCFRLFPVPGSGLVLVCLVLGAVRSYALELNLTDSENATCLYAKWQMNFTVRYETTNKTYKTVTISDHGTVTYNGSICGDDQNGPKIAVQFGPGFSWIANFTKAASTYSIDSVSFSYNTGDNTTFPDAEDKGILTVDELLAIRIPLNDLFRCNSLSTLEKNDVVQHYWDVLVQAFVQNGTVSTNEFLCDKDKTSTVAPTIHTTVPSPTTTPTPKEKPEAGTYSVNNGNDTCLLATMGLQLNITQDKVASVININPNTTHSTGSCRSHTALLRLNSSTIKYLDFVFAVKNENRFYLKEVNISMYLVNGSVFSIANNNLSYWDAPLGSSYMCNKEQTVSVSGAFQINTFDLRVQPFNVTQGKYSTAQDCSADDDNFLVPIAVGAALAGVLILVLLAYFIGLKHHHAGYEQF
UniProt Q9C0E8, sequence (Q9C0E8 whole entry, looked up): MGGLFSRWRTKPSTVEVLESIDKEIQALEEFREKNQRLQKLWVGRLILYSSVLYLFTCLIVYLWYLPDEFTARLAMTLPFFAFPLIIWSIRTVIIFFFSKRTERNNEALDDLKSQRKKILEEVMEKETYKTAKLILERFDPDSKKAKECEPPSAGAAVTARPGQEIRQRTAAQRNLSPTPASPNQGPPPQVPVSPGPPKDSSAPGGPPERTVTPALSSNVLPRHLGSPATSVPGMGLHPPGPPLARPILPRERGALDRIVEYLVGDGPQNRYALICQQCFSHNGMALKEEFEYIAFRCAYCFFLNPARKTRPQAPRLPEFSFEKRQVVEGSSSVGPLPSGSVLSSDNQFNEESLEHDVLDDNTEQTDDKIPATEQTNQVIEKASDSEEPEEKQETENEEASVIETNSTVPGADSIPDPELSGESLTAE
UniProt Q9BU23, sequence (Q9BU23 whole entry, looked up): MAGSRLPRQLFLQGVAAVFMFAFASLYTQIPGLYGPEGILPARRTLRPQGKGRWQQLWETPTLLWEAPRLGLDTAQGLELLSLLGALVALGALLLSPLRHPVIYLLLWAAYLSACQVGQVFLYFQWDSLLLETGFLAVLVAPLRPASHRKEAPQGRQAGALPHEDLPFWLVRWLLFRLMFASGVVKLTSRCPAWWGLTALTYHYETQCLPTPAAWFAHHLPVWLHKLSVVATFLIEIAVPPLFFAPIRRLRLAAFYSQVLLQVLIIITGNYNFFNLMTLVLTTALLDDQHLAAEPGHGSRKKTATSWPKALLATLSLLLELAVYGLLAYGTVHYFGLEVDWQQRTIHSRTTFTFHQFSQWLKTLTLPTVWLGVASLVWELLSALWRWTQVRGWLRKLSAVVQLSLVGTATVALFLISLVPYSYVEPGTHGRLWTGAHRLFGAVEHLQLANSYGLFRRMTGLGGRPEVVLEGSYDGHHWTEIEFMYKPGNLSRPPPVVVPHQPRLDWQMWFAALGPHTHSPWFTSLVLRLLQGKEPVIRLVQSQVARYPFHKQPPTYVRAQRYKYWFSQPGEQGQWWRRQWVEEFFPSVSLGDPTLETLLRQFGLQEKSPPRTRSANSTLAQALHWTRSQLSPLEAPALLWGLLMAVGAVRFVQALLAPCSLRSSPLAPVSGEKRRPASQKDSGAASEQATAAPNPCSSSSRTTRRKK
UniProt P46734, sequence (P46734 whole entry, looked up): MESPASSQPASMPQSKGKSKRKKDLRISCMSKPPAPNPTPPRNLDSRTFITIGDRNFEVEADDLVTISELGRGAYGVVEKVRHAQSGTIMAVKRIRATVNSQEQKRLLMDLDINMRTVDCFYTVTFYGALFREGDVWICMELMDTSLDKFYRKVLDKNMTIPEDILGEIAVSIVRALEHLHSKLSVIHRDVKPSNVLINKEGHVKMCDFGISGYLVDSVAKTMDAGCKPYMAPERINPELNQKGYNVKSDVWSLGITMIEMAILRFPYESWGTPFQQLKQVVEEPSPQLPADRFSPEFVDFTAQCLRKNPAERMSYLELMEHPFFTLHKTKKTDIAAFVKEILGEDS
UniProt Q9UHB6, sequence (Q9UHB6 whole entry, looked up): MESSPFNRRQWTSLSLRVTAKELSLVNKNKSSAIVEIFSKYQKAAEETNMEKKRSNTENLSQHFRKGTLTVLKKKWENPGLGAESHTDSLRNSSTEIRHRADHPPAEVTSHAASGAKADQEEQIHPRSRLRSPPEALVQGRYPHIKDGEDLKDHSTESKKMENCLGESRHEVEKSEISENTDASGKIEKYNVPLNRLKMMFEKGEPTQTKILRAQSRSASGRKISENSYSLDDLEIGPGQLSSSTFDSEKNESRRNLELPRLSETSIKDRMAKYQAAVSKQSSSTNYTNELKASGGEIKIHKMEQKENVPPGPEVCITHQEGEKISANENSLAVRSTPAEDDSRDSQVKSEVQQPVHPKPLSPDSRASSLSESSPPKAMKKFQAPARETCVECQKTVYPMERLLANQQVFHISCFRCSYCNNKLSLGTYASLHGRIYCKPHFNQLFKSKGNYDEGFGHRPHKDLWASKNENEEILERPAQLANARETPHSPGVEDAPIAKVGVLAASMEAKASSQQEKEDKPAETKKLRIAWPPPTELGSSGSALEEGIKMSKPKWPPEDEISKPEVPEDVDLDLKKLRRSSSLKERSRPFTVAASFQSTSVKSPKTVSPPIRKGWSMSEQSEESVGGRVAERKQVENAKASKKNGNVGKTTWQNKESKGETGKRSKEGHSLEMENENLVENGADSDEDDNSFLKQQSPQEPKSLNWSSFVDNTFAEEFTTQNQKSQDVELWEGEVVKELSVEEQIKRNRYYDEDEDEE
UniProt Q13418, sequence (Q13418 whole entry, looked up): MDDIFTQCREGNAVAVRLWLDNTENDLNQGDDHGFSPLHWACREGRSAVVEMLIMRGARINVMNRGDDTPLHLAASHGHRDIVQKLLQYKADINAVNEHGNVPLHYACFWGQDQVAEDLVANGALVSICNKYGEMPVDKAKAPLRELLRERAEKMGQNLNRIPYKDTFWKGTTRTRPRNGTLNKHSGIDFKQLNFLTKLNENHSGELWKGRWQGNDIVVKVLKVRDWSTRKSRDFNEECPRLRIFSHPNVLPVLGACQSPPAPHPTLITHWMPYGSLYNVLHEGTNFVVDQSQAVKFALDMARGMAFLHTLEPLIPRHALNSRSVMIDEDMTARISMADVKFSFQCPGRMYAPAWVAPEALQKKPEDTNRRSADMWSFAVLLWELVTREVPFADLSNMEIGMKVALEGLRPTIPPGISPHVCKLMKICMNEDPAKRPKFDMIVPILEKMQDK
UniProt Q9Y496, sequence (Q9Y496 whole entry, looked up): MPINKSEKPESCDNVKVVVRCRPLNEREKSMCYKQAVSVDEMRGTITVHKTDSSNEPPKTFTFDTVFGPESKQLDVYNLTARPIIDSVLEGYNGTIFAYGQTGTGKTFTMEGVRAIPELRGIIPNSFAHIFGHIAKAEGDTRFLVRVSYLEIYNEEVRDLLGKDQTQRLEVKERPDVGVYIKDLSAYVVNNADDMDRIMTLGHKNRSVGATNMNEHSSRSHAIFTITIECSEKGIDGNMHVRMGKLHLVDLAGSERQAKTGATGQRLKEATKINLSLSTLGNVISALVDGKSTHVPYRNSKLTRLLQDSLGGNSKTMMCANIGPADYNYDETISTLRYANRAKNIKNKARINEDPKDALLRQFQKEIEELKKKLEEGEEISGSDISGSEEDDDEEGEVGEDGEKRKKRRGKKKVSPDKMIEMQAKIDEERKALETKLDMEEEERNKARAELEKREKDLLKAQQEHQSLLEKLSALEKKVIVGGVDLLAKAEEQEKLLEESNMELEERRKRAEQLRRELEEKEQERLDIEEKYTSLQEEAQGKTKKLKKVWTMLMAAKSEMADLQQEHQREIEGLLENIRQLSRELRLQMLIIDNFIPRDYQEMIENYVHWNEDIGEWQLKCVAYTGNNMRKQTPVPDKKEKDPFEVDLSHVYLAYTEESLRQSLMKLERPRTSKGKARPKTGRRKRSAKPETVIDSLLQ

Which log2 fold change does the source give for MCUR1 (UniProt Q96AQ8) here?
Its log2 fold change is -0.079.

With ITPRIP (UniProt Q8IWB1) as the target, how does the log2 fold change read?
The log2 fold change was -0.099.

With MAP2K1 (UniProt Q02750) as the target, how does the log2 fold change read?
The log2 fold change was 0.129.

Which log2 fold change does the source give for LPGAT1 (UniProt Q92604) here?
Its log2 fold change is -0.033.

For LMNB1 (UniProt P20700), which log2 fold change is on record?
Its log2 fold change is -0.029.

LTV1 (UniProt Q96GA3) was tested. Which log2 fold change did it give?
Its log2 fold change is -0.011.

Which log2 fold change does the source give for MAIP1 (UniProt Q8WWC4) here?
The log2 fold change was -0.034.

For MIER1 isoform 12 (UniProt Q8N108), which log2 fold change is on record?
The log2 fold change was -0.013.

For KCT2 (UniProt Q8NC54), which log2 fold change is on record?
Its log2 fold change is -0.008.

Which log2 fold change does the source give for KPNA4 (UniProt O00629) here?
Its log2 fold change is 0.023.

Which log2 fold change does the source give for MAPK12 (UniProt P53778) here?
Its log2 fold change is 0.016.

For LDLR (UniProt P01130), which log2 fold change is on record?
The log2 fold change was -0.018.

For LMF2 (UniProt Q9BU23), which log2 fold change is on record?
The log2 fold change was 0.016.

LTN1 isoform 3 (UniProt O94822) was tested. Which log2 fold change did it give?
The log2 fold change was 0.017.

LRPPRC (UniProt P42704) was tested. Which log2 fold change did it give?
The log2 fold change was -0.005.

MAD2L1 (UniProt Q13257) was tested. Which log2 fold change did it give?
Its log2 fold change is -0.129.

With LARP4B (UniProt Q92615) as the target, how does the log2 fold change read?
Its log2 fold change is 0.05.

ILK (UniProt Q13418) was tested. Which log2 fold change did it give?
The log2 fold change was -0.031.

How did the log2 fold change turn out when LTO1 (UniProt Q8WV07) was run?
The log2 fold change was 0.

For KIF3A (UniProt Q9Y496), which log2 fold change is on record?
The log2 fold change was 0.045.

For MAP3K20 (UniProt Q9NYL2), which log2 fold change is on record?
The log2 fold change was 0.022.

MAGOHB (UniProt Q96A72) was tested. Which log2 fold change did it give?
The log2 fold change was -0.069.

MAP3K4 isoform 2 (UniProt Q9Y6R4) was tested. Which log2 fold change did it give?
The log2 fold change was -0.012.

LIMA1 isoform 4 (UniProt Q9UHB6) was tested. Which log2 fold change did it give?
The log2 fold change was -0.033.

How did the log2 fold change turn out when MAGEC2 (UniProt Q9UBF1) was run?
Its log2 fold change is 0.005.

MAP2K3 isoform 3 (UniProt P46734) was tested. Which log2 fold change did it give?
The log2 fold change was 0.021.

MAGEA9 (UniProt P43362) was tested. Which log2 fold change did it give?
Its log2 fold change is 0.054.

With ILVBL (UniProt A1L0T0) as the target, how does the log2 fold change read?
Its log2 fold change is 0.004.

How did the log2 fold change turn out when MDN1 (UniProt Q9NU22) was run?
Its log2 fold change is 0.027.

With KIF21A isoform 4 (UniProt Q7Z4S6) as the target, how does the log2 fold change read?
Its log2 fold change is -0.025.

How did the log2 fold change turn out when LNPK (UniProt Q9C0E8) was run?
The log2 fold change was -0.028.

With LRBA (UniProt P50851) as the target, how does the log2 fold change read?
The log2 fold change was -0.025.

How did the log2 fold change turn out when LEMD3 (UniProt Q9Y2U8) was run?
The log2 fold change was 0.054.

With LAMP2 (UniProt P13473) as the target, how does the log2 fold change read?
The log2 fold change was -0.028.

KLHDC4 (UniProt Q8TBB5) was tested. Which log2 fold change did it give?
The log2 fold change was -0.223.

Which log2 fold change does the source give for LBR (UniProt Q14739) here?
Its log2 fold change is -0.009.

How did the log2 fold change turn out when KHDC4 (UniProt Q7Z7F0) was run?
The log2 fold change was 0.038.

How did the log2 fold change turn out when MAP4K4 isoform 3 (UniProt O95819) was run?
The log2 fold change was -0.02.

For LEMD2 (UniProt Q8NC56), which log2 fold change is on record?
The log2 fold change was 0.002.

Compound: CCN(CC)Cc1ccc2cc(COC(=O)Nc3ccc(C(=O)NO)cc3)ccc2c1 [givinostat]
Assay: as above
Procedure, shortened: as §1

MCUR1 (UniProt Q96AQ8) was tested. Which log2 fold change did it give?
The log2 fold change was -0.033.

For ITPRIP (UniProt Q8IWB1), which log2 fold change is on record?
The log2 fold change was 0.007.

With MAP2K1 (UniProt Q02750) as the target, how does the log2 fold change read?
Its log2 fold change is 0.007.

With LPGAT1 (UniProt Q92604) as the target, how does the log2 fold change read?
Its log2 fold change is 0.064.

For LMNB1 (UniProt P20700), which log2 fold change is on record?
Its log2 fold change is 0.002.

LTV1 (UniProt Q96GA3) was tested. Which log2 fold change did it give?
Its log2 fold change is -0.025.

MAIP1 (UniProt Q8WWC4) was tested. Which log2 fold change did it give?
Its log2 fold change is 0.001.

With MIER1 isoform 12 (UniProt Q8N108) as the target, how does the log2 fold change read?
The log2 fold change was 0.31 (active).

With KCT2 (UniProt Q8NC54) as the target, how does the log2 fold change read?
Its log2 fold change is -0.108.

How did the log2 fold change turn out when KPNA4 (UniProt O00629) was run?
The log2 fold change was 0.006.

How did the log2 fold change turn out when MAPK12 (UniProt P53778) was run?
Its log2 fold change is -0.058.

Which log2 fold change does the source give for LDLR (UniProt P01130) here?
The log2 fold change was -0.03.

With LMF2 (UniProt Q9BU23) as the target, how does the log2 fold change read?
The log2 fold change was 0.033.

LTN1 isoform 3 (UniProt O94822) was tested. Which log2 fold change did it give?
Its log2 fold change is 0.065.

Which log2 fold change does the source give for LRPPRC (UniProt P42704) here?
Its log2 fold change is 0.417.

MAD2L1 (UniProt Q13257) was tested. Which log2 fold change did it give?
Its log2 fold change is 0.02.

For LARP4B (UniProt Q92615), which log2 fold change is on record?
Its log2 fold change is 0.061.

ILK (UniProt Q13418) was tested. Which log2 fold change did it give?
Its log2 fold change is 0.041.

LTO1 (UniProt Q8WV07) was tested. Which log2 fold change did it give?
Its log2 fold change is -0.121.

KIF3A (UniProt Q9Y496) was tested. Which log2 fold change did it give?
Its log2 fold change is 0.074.

How did the log2 fold change turn out when MAP3K20 (UniProt Q9NYL2) was run?
The log2 fold change was -0.089.

With MAGOHB (UniProt Q96A72) as the target, how does the log2 fold change read?
The log2 fold change was 0.003.

For MAP3K4 isoform 2 (UniProt Q9Y6R4), which log2 fold change is on record?
The log2 fold change was -0.015.

For LIMA1 isoform 4 (UniProt Q9UHB6), which log2 fold change is on record?
Its log2 fold change is 0.032.

MAGEC2 (UniProt Q9UBF1) was tested. Which log2 fold change did it give?
Its log2 fold change is -0.013.

For MAP2K3 isoform 3 (UniProt P46734), which log2 fold change is on record?
Its log2 fold change is 0.002.

With MAGEA9 (UniProt P43362) as the target, how does the log2 fold change read?
Its log2 fold change is 0.066.

Which log2 fold change does the source give for ILVBL (UniProt A1L0T0) here?
Its log2 fold change is -0.002.

For MDN1 (UniProt Q9NU22), which log2 fold change is on record?
The log2 fold change was 0.083.

KIF21A isoform 4 (UniProt Q7Z4S6) was tested. Which log2 fold change did it give?
The log2 fold change was 0.069.

With LNPK (UniProt Q9C0E8) as the target, how does the log2 fold change read?
The log2 fold change was -0.018.

For LRBA (UniProt P50851), which log2 fold change is on record?
The log2 fold change was 0.008.

For LEMD3 (UniProt Q9Y2U8), which log2 fold change is on record?
Its log2 fold change is 0.077.

For LAMP2 (UniProt P13473), which log2 fold change is on record?
Its log2 fold change is -0.02.

With KLHDC4 (UniProt Q8TBB5) as the target, how does the log2 fold change read?
Its log2 fold change is -0.011.

For LBR (UniProt Q14739), which log2 fold change is on record?
Its log2 fold change is 0.125.

With KHDC4 (UniProt Q7Z7F0) as the target, how does the log2 fold change read?
Its log2 fold change is 0.048.

For MAP4K4 isoform 3 (UniProt O95819), which log2 fold change is on record?
The log2 fold change was 0.017.

For LEMD2 (UniProt Q8NC56), which log2 fold change is on record?
The log2 fold change was -0.022.

Reference: the supplement of paper PMC10849652
